Compound activity (PubChem BioAssay)
SARS PLpro yeast: inhibitors of SARS-CoV papain-like protease in yeast | S. cerevisiae expressing SARS-CoV PLpro, growth rescue | Potency, µM (doses to about 32.9 µM), usual class: activators | 330,000 compounds, 0.19% hits; calls by dose curve; note: nearly all actives have a fitted effect of over 55% in size
AmpC detergent: inhibitors of E. coli AmpC beta-lactamase with detergent; P00811; AmpC hydrolysis of nitrocefin, absorbance 480 nm, 0.01% Triton; Potency, µM (series often up to 114 µM), most hits filed as inhibitors; 370,000 compounds, 0.041% hits; AID 485294; note: nearly all actives have a fitted effect of over 25% in size
Target sequence (P00811 whole entry, looked up): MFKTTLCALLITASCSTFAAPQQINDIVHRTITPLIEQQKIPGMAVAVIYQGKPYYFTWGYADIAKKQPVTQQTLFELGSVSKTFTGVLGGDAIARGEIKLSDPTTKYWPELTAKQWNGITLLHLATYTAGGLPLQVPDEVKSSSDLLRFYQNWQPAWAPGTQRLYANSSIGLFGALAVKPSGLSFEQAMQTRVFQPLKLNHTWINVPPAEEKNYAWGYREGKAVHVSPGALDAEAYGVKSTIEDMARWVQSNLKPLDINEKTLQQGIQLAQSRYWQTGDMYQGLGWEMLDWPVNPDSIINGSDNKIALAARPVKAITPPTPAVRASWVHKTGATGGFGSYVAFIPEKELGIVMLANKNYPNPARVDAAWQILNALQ
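20 mM phosphate pH 7.0 + 0.01% (detergent screen) or 0.0001% Triton X-100; 5.3 nM AmpC reagent; cpd preinc 15 min RT; nitrocefin (800 uM stock) to start; A480 q20 s × 4 min; Activity was normalised to no-enzyme and no-compound control wells.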
AmpC no deterg: blocks E. coli AmpC beta-lactamase in detergent-free assay; P00811; AmpC nitrocefin hydrolysis, absorbance 480 nm, 0.0001% Triton; Potency, µM (doses to about 57.1 µM), actives largely listed as inhibitors; 330,000 compounds, 0.52% hits; note: nearly all actives have a fitted effect of over 20% in size
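20 mM phosphate pH 7.0 + 0.01% (detergent screen) or 0.0001% Triton X-100; 5.3 nM AmpC reagent; cpd preinc 15 min RT; nitrocefin (800 uM stock) to start; A480 q20 s × 4 min; Activity was normalised to no-enzyme and no-compound control wells.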
AMA1-RON2 inh: disrupts binding of P. falciparum AMA1 to RON2; AlphaScreen AMA1-biotinylated RON2 peptide binding; Potency, µM (titrated, usually from 58.2 µM), actives largely listed as inhibitors; AID 720542; 360,000 compounds, 0.2% hits; note: nearly all actives have a fitted effect of over 45% in size
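AMA1 (3D7) with his tag at 25 nM final met compounds first, then biotinylated RON2 peptide at 25 nM; detection used donor plus acceptor beads, 10 µg/mL apiece, read by AlphaScreen after 30 min at room temperature.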
VACV Venus inh: vaccinia inhibition (Venus reporter); 330,000 compounds, 0.46% hits; Vaccinia virus Venus reporter expression, fluorescence; Potency, µM (doses to about 36.5 µM), actives largely listed as inhibitors; AID 720580; calls by dose curve; tested in A549 cells; note: nearly all actives have a fitted effect of over 30% in size
VACV mCherry inh: vaccinia inhibition (mCherry reporter); Vaccinia virus mCherry reporter infection, fluorescence; Potency, µM (titrated, usually from 36.5 µM), hits mostly inhibitors; 310,000 compounds, 0.63% hits; calls by dose curve; tested in A549 cells; note: nearly all actives have a fitted effect of over 35% in size
Numbers stand for hits; i = inactive; ? = inconclusive; nt = no result given. Most compounds without a hit are left out; they make up all but 1.3% or so of the library. Unless noted, calls come from the whole dose curve; as a rule, active = well fitted curve in the direction sought with a large enough effect; inconclusive = small, poorly fitted or top-dose-only effect, or another doubt; inactive = no such curve, though single readings can be large; an effect the other way counts as inactive or inconclusive.

SMILES | SARS PLpro yeast | AmpC detergent | AmpC no deterg | AMA1-RON2 inh | VACV Venus inh | VACV mCherry inh
COc1cccc(/C=N/NC(=O)c2ccc([N+](=O)[O-])cc2Cl)c1O | ? | i | i | i | ? | 11µM
O=C(Nc1nnc(-c2ccco2)s1)C1CCCCC1 | i | i | i | i | i | nt
COC(=O)COc1ccc(S(=O)(=O)NCc2ccc3c(c2)OCO3)cc1 | i | i | i | i | nt | nt
CC(C)CCCCCCCCCCCCC(=O)NCC(=O)NC1C(O)C(O)C(Nc2ncnc3nc[nH]c23)OC1C(O)CO (stereo not given) | nt | nt | nt | i | 11µM | 40µM
CC(/C=N/N1CCN(Cc2ccccc2)CC1)=C\c1ccccc1 | i | i | i | 13µM | i | i
COc1ccc(C)cc1NC(=O)NC1CCCCCCC1 | i | i | 22µM | i | i | i
CCN(CC)C(=O)[C@H]1C[C@H](CC(=O)NC/C=C(\C)CCC=C(C)C)C(=O)N2CCc3c([nH]c4cc(-c5ccco5)ccc34)[C@]12C | i | nt | i | ? | 13µM | ?
Cc1c(C(=O)NC(C)(C)C)sc2ncnc(NCCN(C)C)c12 | nt | nt | nt | nt | i | i
COc1cccc(NC(=O)CSc2cccc[n+]2[O-])c1 | i | nt | i | i | nt | nt
CCCc1nc(SCC(=O)N2CCCc3ccccc32)c2c(=O)n(C)c(=O)n(C)c2n1 | i | i | 40µM | i | i | i
Cc1ccc(-n2nc3ccc(NC(=O)/C=C/c4ccco4)cc3n2)cc1 | i | i | 28µM | i | ? | ?
Cc1c(Cl)cccc1NC(=O)COC(=O)c1c2c(nc3ccccc13)CCN(Cc1ccccc1)C2 | i | i | i | i | ? | 11µM
CC(=O)OCCNc1cc(Sc2nc3ccccc3[nH]2)c2nonc2c1[N+](=O)[O-] | i | i | i | i | 112µM | ?
CC(=O)Nc1ccc(NC(=O)CNC(=O)c2sc3ccccc3c2Cl)cc1 | i | i | i | i | i | i
CCN(CC)CCNC(=O)c1cnn(-c2ncc3c(n2)-c2ccc(OC)cc2CC3)c1C | nt | nt | nt | nt | i | i
O=C(c1ccc2c(c1)OCO2)N(Cc1cccs1)C1(C(=O)NC2CCCCC2)CCCCC1 | i | i | i | i | ? | 16µM
Cc1[nH]c2ccccc2c1C(=O)CSC(=S)N1CCOCC1 | i | i | i | i | i | i
O=C(Nc1cccc(Cl)c1)Nc1nnc(-c2ccncc2)s1 | i | ? | 16µM | i | ? | i
CCOc1cc(/C=C/C(=O)c2ccc(OC)c(CN3CCOCC3)c2)cc(Br)c1O | i | i | i | i | i | 11µM
C=CC[C@H](CC(=O)N(CCO)Cc1ccccc1)C(=O)N[C@H](COC(=O)[C@@H](CC=C)Cc1ccc(F)cc1)C(C)(C)C | i | nt | i | i | ? | i
Cc1ccccc1C1(CC(=O)N2CCCC2c2nccs2)CC(=O)N(C2CCCC2)C1=O (stereo not given) | nt | nt | nt | nt | i | i
CC1(C)C(=O)OC(c2cccn2-c2ccc([N+](=O)[O-])cc2)C(C)(C)C1=O (stereo not given) | i | ? | i | i | i | i
CC(=NNc1nc2ccccc2s1)c1ncccn1 | nt | nt | nt | ? | i | 1µM
O=C(Cc1cccs1)N(Cc1cccs1)C1(C(=O)NC2CCCC2)CCCCC1 | i | i | i | i | nt | nt
CC(C)(C)c1ccc(C(=O)C[n+]2cccc(Br)c2)cc1 | nt | nt | nt | nt | i | i
SMILES | SARS PLpro yeast | AmpC detergent | AmpC no deterg | AMA1-RON2 inh | VACV Venus inh | VACV mCherry inh
CCOC(=O)C1=C(Cn2cnc3ccccc32)NC(=O)NC1c1cc(C)ccc1C (stereo not given) | i | i | i | i | i | ?
Cc1c(CN2CCOc3c(cc(-c4ncc(C(F)(F)F)cc4Cl)cc3OCC3CCCO3)C2)cnn1C (stereo not given) | nt | nt | nt | nt | i | i
O=C(NCC1Cc2cccc(-c3cncnc3)c2O1)C1CC1 (stereo not given) | nt | nt | nt | nt | i | i
CC(=O)c1ccccc1-c1ccc2c(c1)CC(CNC(=O)c1cc(C)on1)O2 (stereo not given) | nt | nt | nt | nt | i | i
CN(C)C(CNc1ncnc2sc3c(c12)CCCC3)c1ccco1 (stereo not given) | i | i | i | i | i | ?
CCN(CC)CCNC(=O)C12CC3CC(CC(C3)C1)C2 | i | i | i | i | i | i
Cc1ccc(NC2=C/C(=N\S(=O)(=O)c3cccs3)c3ccccc3C2=O)c(C)c1 | i | i | ? | 4.5µM | 6.3µM | 10µM
CCc1nc2cc(C(=O)N3CCC[C@H]3C(=O)OC)cc(NC(=O)c3ccccc3OC)c2n1C | nt | nt | nt | nt | i | i
CC1CC(C)CN(S(=O)(=O)c2ccc(C(=O)Nc3nnc(-c4cccs4)o3)cc2)C1 (stereo not given) | i | i | i | i | i | i
COc1cccc(/C=N/NC(=O)c2ccc(-c3ccccc3)cc2)c1O | ? | ? | i | i | ? | 4.5µM
C=Cc1ccc(Cn2c(C(=O)O)c(CNCc3ccccc3)c3ccc(C)cc32)cc1 | nt | i | nt | nt | 13µM | ?
O=C1C=C2C=C[C@@H]3C[C@@]2(O1)[C@H]1CCCCN31 | nt | nt | nt | nt | 14µM | ?
CCC1(C2CCN(C(=O)c3ccc4ccccc4c3)CC2)NC(=O)N(CCc2scnc2C)C1=O (stereo not given) | nt | nt | nt | nt | i | i
Cc1ccc(S(=O)(=O)CCSc2nc(C)cc(C(F)(F)F)c2C#N)cc1 | i | i | i | i | 2.24µM | nt
Cc1ccc(-c2nnc(N3CCC(C)CC3)c3ccccc23)cc1C | i | i | i | i | 13µM | 28µM
COc1ccccc1C1CC(c2c(-c3ccccc3)c3cc(Cl)ccc3[nH]c2=O)=NN1S(C)(=O)=O (stereo not given) | i | i | i | i | 11µM | 11µM
O=C(c1ccc(Br)cc1)C(CN1CCOCC1)c1ccccc1 (stereo not given) | i | i | i | i | i | i
Cn1c(=O)c2c(SCC(=O)N3CCOCC3)nc(CC(C)(C)C)nc2n(C)c1=O | i | i | i | nt | nt | nt
CCCCNc1c(-c2ccc(OC)c(Sc3ccc(OC)cc3)c2)nc2cnccn12 | i | nt | i | i | i | i
Cc1ccc(C2=NOC(=O)/C2=C\C=C\c2ccccc2)cc1 | i | i | 32µM | i | i | i
CCOC(=O)/C(C#N)=C1/C=C(C)NC(c2ccccc2O)=N1 | i | ? | i | i | 10µM | ?
CCOC(=O)c1c(OCC)[nH]c2c1cc(O)c1ccccc12 | i | i | i | 15µM | i | i
O=C(Nc1nnc(-c2ccc3c(c2)CCCC3)o1)c1ccc(Cl)cc1Cl | i | ? | 35.5µM | i | i | i
CCN1c2ccccc2N(C)C1(C)c1ccccc1 (stereo not given) | i | ? | i | 32µM | i | i
O=C(Oc1ccccc1)c1cc2ccccc2oc1=O | i | ? | i | i | i | i
COc1ccc(-c2cc(OC(=O)c3ccccc3C)c3c(C)oc(C)c3c(=O)c2)cc1 | nt | i | nt | nt | i | i
